Data: PubChem BioAssay AID1745850 (National Center for Advancing Translational Sciences (NCATS), 2022)
The whole screen tested about 2,100 compounds, of which about 260 (12%) were called active. Roughly 58% stayed inconclusive and do not appear here. The call rests on the fitted dose curve; in most records, active means well fitted cell-killing curve with a large enough effect; inconclusive means small, poorly fitted or top-dose-only effect, or effect the other way; inactive means flat fitted curve, though single readings scatter. The list shows a part of the results.

test: Viability Counterscreen for Confirmatory qHTS for Inhibitors of ATXN expression; conditions: HEK-293 ATXN2-luc cells viability, CellTiter-Fluor, 24 h; activity change, negative = cytotoxicity: at the top concentration; further: nearly all actives have a fitted effect of over 50% in size
Method in brief: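 Luminescence read-out (SteadyGlo, 5 min) followed a 30 min Gly-Phe-AFC (25 uM final) viability fluorescence read. ATXN2-luciferase reporter cells were exposed 24 h to a dilution series. Medium-only wells served as the 100% inhibition reference.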
Potency means the concentration at half of the fitted maximal effect.

Compound	Potency	activity change, negative = cytotoxicity
COc1ccc(N(CC(=O)N2CCN(c3ccc(Cl)cc3)CC2)S(=O)(=O)c2c(C)n[nH]c2C)cc1		-23.7% (inactive)
Cc1nnc(SC(C)C(=O)Nc2ccc(Cl)cn2)n1Cc1ccccc1 (configuration not stated)		-12.7% [at 57.5 µM] (inactive)
Cc1ccc(C(=O)N/N=C/c2nc3ccccc3n2C)cc1		-26.8% [at 57.5 µM] (inactive)
NC(=S)N1OC[C@@H]2COc3ccc4ccccc4c3[C@@H]21		-27.5% [at 57.5 µM] (inactive)
Cc1ccc(C)c(OCCCC(=O)Nc2nccs2)c1		-9.55% [at 57.5 µM] (inactive)
CCOc1ccccc1C(=O)Nc1ccc2nc(N3CCN(c4ncccn4)CC3)cc(C)c2c1	11.2 µM (active)	
N#C/C(=N\Nc1cccc([N+](=O)[O-])c1)C(=O)c1ccc(Br)cc1	2.51 µM (active)	
C/C(=N\NC(=O)c1cccc2ccccc12)c1ccccn1	6.31 µM (active)	
CCc1cc[n+](C2=C([O-])c3ccccc3C(=O)/C2=N\S(=O)(=O)c2cccs2)cc1	17.8 µM (active)	
Cc1ccc(C(=O)N2CCN(c3ccc(NC(=S)NC(=O)c4cccs4)cc3)CC2)cc1		-13.9% (inactive)
Cc1c(C(=O)N2c3ccccc3Sc3ccccc32)cccc1[N+](=O)[O-]		-17.9% [at 57.5 µM] (inactive)
C/C(=N\NC(=O)CSCc1ccc([N+](=O)[O-])cc1)c1ccccc1O		-8.24% (inactive)
CCc1ccc(CNC(=O)C2CCN(c3nnc(C)c4c(C)n(-c5ccc(C)cc5)nc34)CC2)cc1	20 µM (active)	
Cc1ccc(S(=O)(=O)c2c(N)n(CC3CCOC3)c3nc4ccccc4nc23)cc1 (configuration not stated)		-11.5% (inactive)
CCN(CC)S(=O)(=O)c1cccc(C(=O)N/N=C(\C)c2ccc(O)cc2O)c1		-17.5% [at 57.5 µM] (inactive)
Cc1nc2ncnn2c(N2CCN(c3cccc(C(F)(F)F)c3)CC2)c1C		-26.9% (inactive)

Compound	Potency	activity change, negative = cytotoxicity
OC[C@@H]1CN(Cc2ccc(-c3ccccc3)cc2)C[C@H](n2cnc3c(Nc4ccccc4)ncnc32)O1	20 µM (active)	
Cc1ccc(NC(=O)CSc2ccc(Br)cc2)cc1S(=O)(=O)N1CCOCC1		-29.7% [at 57.5 µM] (inactive)
Clc1ccc(SCc2cc(N3CCOCC3)nc(-c3ccccn3)n2)cc1	10 µM (active)	
CSc1sc(C(=O)NN)c2c1C1(CCC2)SCCS1		-26.8% [at 57.5 µM] (inactive)
CCCCC(=O)NNC(=S)NC(=O)c1ccc(C)cc1		-5.51% (inactive)
CC1=CC(C)(C)N2C(=O)C3(SCC(=O)N3c3ccc(F)cc3)c3cc(C)cc1c32 (configuration not stated)		-20.4% (inactive)
CN1CCC2(CC1)N=C(c1ccc(F)cc1)C(=S)N2C(=O)c1ccc(C(C)(C)C)cc1		-27.6% [at 57.5 µM] (inactive)
CCOc1ccc(S(=O)(=O)NCCC(=O)N2CC=C(c3ccccc3)CC2)cc1		-15.3% [at 57.5 µM] (inactive)
CCOc1ccc(/C=N/NC(=O)C(O)c2ccccc2)c(O)c1 (configuration not stated)		-15.3% (inactive)
COc1cc(C(=O)N/N=C(\Cc2ncc[nH]2)c2ccccc2)cc(OC)c1OC		-5.68% (inactive)
COc1ccc(Cl)cc1NC(=O)Nc1cccc([N+](=O)[O-])c1C		-5.63% (inactive)
CCN1CC2=C(OC(N)=C(C#N)C2c2cccs2)/C(=C\c2cccs2)C1 (configuration not stated)		-21.6% (inactive)
Cc1c(N=C2N=C(NC(=O)c3ccc(F)cc3)c3ccccc32)c(=O)n(-c2ccccc2)n1C		-23.7% (inactive)
C(=N\NC(=Nc1ccccc1)c1ccccn1)/c1ccccn1		-13.3% [at 57.5 µM] (inactive)
COc1ccc(C(NC(C)=O)c2cc(Cl)c3cccnc3c2O)cc1OC (configuration not stated)	10 µM (active)	
O=C(Nc1cnn(C23CC4CC(CC(C4)C2)C3)c1)c1cnn2c(C(F)(F)F)cc(-c3ccco3)nc12	35.5 µM (active)	
